Over roughly 68,000 sequences, “fluorescence intensity (a.u.)” has its median near 9,100; the highest 2% begin near 16,000. The entries come from a sample that favours the highest values as a whole.
The sequences below were run against OsWRKY34 (Oryza sativa, UniProt Q0JBA9 1-250) (assay: protein-binding microarray (RPBM); PBS, 2% BSA, 51.3 ng/ul salmon testes DNA, 50 uM zinc acetate, 200 nM TF, 25 C, 1 h; high values mean tight binding). Settings: protein: recombinant; tags: N-terminal polyhistidine and DsRed monomer fusion (pET32a); label: CyDye5-dUTP incorporated in the synthesized complementary strand; 3' TTTTT single-stranded linker to array surface; dsDNA, one strand shown.
Sequence of OsWRKY34 (Q0JBA9 entry or part of it): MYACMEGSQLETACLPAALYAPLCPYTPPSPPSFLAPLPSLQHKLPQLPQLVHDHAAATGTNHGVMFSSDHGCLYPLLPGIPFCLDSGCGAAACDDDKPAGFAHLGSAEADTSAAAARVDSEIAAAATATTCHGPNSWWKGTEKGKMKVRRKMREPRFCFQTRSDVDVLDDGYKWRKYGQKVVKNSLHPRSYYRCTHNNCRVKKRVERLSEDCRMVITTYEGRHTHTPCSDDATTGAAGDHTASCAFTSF
Method in brief: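 Transcription factors were made in E. coli BL21-CodonPlus as N-terminal fusions to a polyhistidine tag and DsRed, then purified on Ni–NTA. After primer extension with Cy5-dUTP and blocking with 2% BSA, a custom Agilent array was exposed for 1 h at 25 °C to 200 nM protein in PBS, 2% BSA, salmon testes DNA and 50 µM zinc acetate. Washed arrays were scanned on an Axon 4000B, and the binding signal is per-feature fluorescence intensity in arbitrary units.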

Sequence | binding signal
TTTCATTATACATATAGTTTTACATATTTCACAAAATTTTCGGAGTCACCTAGTGCAG | 8770 fluorescence intensity (a.u.)
TTGGTGCTGTTGGTGCGTGGGTGGTGGTATAATTTTCTTTCGGAGTCACCTAGTGCAG | 11900 fluorescence intensity (a.u.)
CCCTCCCGTCAGTTGACCGTTAGTTGACCGTGTATTTTCTCGGAGTCACCTAGTGCAG | 12200 fluorescence intensity (a.u.)
TCCATCACTAGCTATTTTGGTACTTTCATCTACTTATTACCGGAGTCACCTAGTGCAG | 8340 fluorescence intensity (a.u.)
GTTGGTTTTTACATTTGTTTGCTCGAGTCATATATGTCGTCGGAGTCACCTAGTGCAG | 9010 fluorescence intensity (a.u.)
GGGTTGAGATGGGAGTAGAGGGGAGTGAGGTGGAAGAAGACGGAGTCACCTAGTGCAG | 8360 fluorescence intensity (a.u.)
TGCTGGTGGTGGTGGTGGGGATCGAGCCGCTCGCTTCGACCGGAGTCACCTAGTGCAG | 11700 fluorescence intensity (a.u.)
CTTATACATTGGGTTGAGGGTTTTTTTGGTTGAGTTCGGCCGGAGTCACCTAGTGCAG | 9220 fluorescence intensity (a.u.)
TTCTTTTGCCGTGCTCCCAGATTCTCCGGTCGCCACGACTCGGAGTCACCTAGTGCAG | 8590 fluorescence intensity (a.u.)
GCCAAGGCCTTACTGCTGCTTCTGTTTCTTGCCACCAATGCGGAGTCACCTAGTGCAG | 9650 fluorescence intensity (a.u.)
TATTATTATGATGGGTTTGTATATTAAAATTGTCAGTTTGCGGAGTCACCTAGTGCAG | 8110 fluorescence intensity (a.u.)
GATGCCTGCCAATCTGCCATGCCATTATATCTGCAGTTCTCGGAGTCACCTAGTGCAG | 12000 fluorescence intensity (a.u.)
ATCATCACTCCATTGCCGCTGTATTTGTTGTCATCGTTTTCGGAGTCACCTAGTGCAG | 11200 fluorescence intensity (a.u.)
ACTCTTTACTCTTTCTTTTCTTCTTTCTTTTTTGGCGGGGCGGAGTCACCTAGTGCAG | 21200 fluorescence intensity (a.u.)
CATCGCCTCCGCTTCTGCTTTTTTTTTTCTTTTTTCTCGTCGGAGTCACCTAGTGCAG | 10200 fluorescence intensity (a.u.)
CTTTCATATATGTGTGTGCTATGATTTGTTTTCTTCCTCACGGAGTCACCTAGTGCAG | 11900 fluorescence intensity (a.u.)
GGGAAGGGGAGGGGTGGGCGGAAGGGGACGCCGGTGGTGGCGGAGTCACCTAGTGCAG | 17900 fluorescence intensity (a.u.)
TTTCGTGATTTTCCCCGGTTGGCCACTACTTTTGCGATTTCGGAGTCACCTAGTGCAG | 9570 fluorescence intensity (a.u.)
AGCGTTGACCATACTTAAATCACAGTTTTCTTTTCTTTTTCGGAGTCACCTAGTGCAG | 21800 fluorescence intensity (a.u.)
TTTCTTTCTTTCTTTCTTGGGATCTTTTCCTTCTTTTTTTCGGAGTCACCTAGTGCAG | 12600 fluorescence intensity (a.u.)
ATGCGTGCGCTCAGCCCATTCTGCTTGTATTTTCAGTACACGGAGTCACCTAGTGCAG | 11300 fluorescence intensity (a.u.)

Sequence | binding signal
CATCCAAATAGGTTCTTTTAGTTCAATTTTGGGGCAGTTTCGGAGTCACCTAGTGCAG | 9920 fluorescence intensity (a.u.)
GAAGCTTCGGGAGTGGTGGTGGGTTGCGGCCGTGCGGCTCCGGAGTCACCTAGTGCAG | 10900 fluorescence intensity (a.u.)
GGTATTGTTGATACTTTCAGTTTTCGCATTTGTTCGCTTCCGGAGTCACCTAGTGCAG | 9230 fluorescence intensity (a.u.)
TGTTATTATTGCCGTTGTCTTTATTTTTCTTTTTTGAAAACGGAGTCACCTAGTGCAG | 9580 fluorescence intensity (a.u.)
GCTTCTCCATCTCGCATCTGCTGCCTCCTAATTTGCTTCGCGGAGTCACCTAGTGCAG | 10000 fluorescence intensity (a.u.)
ACACTTTGATCCCGATCGATGGCGCCATCCACTAATTGATCGGAGTCACCTAGTGCAG | 10700 fluorescence intensity (a.u.)
CTTTAGTTAAAGTCAAAGTGCTTCAAGTTTGACTAAGTTTCGGAGTCACCTAGTGCAG | 9150 fluorescence intensity (a.u.)
GGGTGTTATGAGTTGTGTTTGCTGTAGCTTGTCAGCTGTTCGGAGTCACCTAGTGCAG | 10600 fluorescence intensity (a.u.)
GTTTGTCAAAAAGTCAACGGCGTCATATATTATACGGAGGCGGAGTCACCTAGTGCAG | 18800 fluorescence intensity (a.u.)
GCCCGCTGCTATTCTCTCTCATCTTTTATCCTATTAAAATCGGAGTCACCTAGTGCAG | 13200 fluorescence intensity (a.u.)
ACGCCGTTGATTTTTTTAAACATATTTGACCGTTCGTCTTCGGAGTCACCTAGTGCAG | 11400 fluorescence intensity (a.u.)
AATATTTCCCTTTCCAATGTTCAGTCAGCCCATCAGACCGCGGAGTCACCTAGTGCAG | 8110 fluorescence intensity (a.u.)
CGGAGGGGTTGGGCTTGCGGGCGGCGTGTACCTTGTGCACCGGAGTCACCTAGTGCAG | 9410 fluorescence intensity (a.u.)
TTTCTTGGTCTTTGGGTTAAATGTGGTTATGCCTTATATTCGGAGTCACCTAGTGCAG | 8260 fluorescence intensity (a.u.)
TGGCATTTTTTTTTTCTTGTGAAAAACCGACGAGAGGAAGCGGAGTCACCTAGTGCAG | 8190 fluorescence intensity (a.u.)
GAAAGATGATTTGGCAAGTAAATAAATAAGAAAAGAGAAGCGGAGTCACCTAGTGCAG | 62600 fluorescence intensity (a.u.)
TGATACCGTTGACTTTTCACATAACTTGGTCGTTCGTTTTCGGAGTCACCTAGTGCAG | 34100 fluorescence intensity (a.u.)
TTAATGTATGACGCCGTTGACTTTTTAATCAACGTTTGACCGGAGTCACCTAGTGCAG | 25900 fluorescence intensity (a.u.)
AGCACCTACGGCGGCGTCTTCTCCTACTGCCTACCGCCGACGGAGTCACCTAGTGCAG | 9000 fluorescence intensity (a.u.)
GCATGGTGGCGGCGGGAAGGAGGAGTGGGGCGGCGGGTGCCGGAGTCACCTAGTGCAG | 16100 fluorescence intensity (a.u.)
CGTCCAGTCCGCTCCCTCCCTCATTCATTCGGTTCGGTAACGGAGTCACCTAGTGCAG | 8870 fluorescence intensity (a.u.)
